AMA1 RON2 block = AMA1-RON2 (P. falciparum) interaction inhibition | AID 720542 | AlphaScreen AMA1-biotinylated RON2 peptide binding | hit rate 0.2% among 360,000 | Potency, µM (doses to about 58.2 µM), for inactives: top-dose activity change, negative = inhibition, hits mostly inhibitors; active = well fitted inhibition curve with a large enough effect; inconclusive = small, poorly fitted or top-dose-only effect; inactive = no such curve, though single readings can be large or run the other way;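 also: potency is read from the fitted curve at half-maximal effect; 0% = vehicle wells and -100% = peptide control; nearly all actives have a fitted effect of over 45% in size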
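AMA1 (3D7) with his tag at 25 nM final met compounds first, then biotinylated RON2 peptide at 25 nM; detection used donor plus acceptor beads, 10 µg/mL apiece, read by AlphaScreen after 30 min at room temperature.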
Lassa entry inh = inhibitors of Lassa virus binding or cell entry; AID 540256; hit rate 1.2% among 300,000; Lassa virus pseudotype entry inhibition, cell reporter; Potency, µM (highest dose often 37.9 µM), for inactives: at the top dose activity change, negative = inhibition, most hits filed as inhibitors; calls by dose curve; tested in HEK293 cells; also: potency is read from the fitted curve at half-maximal effect; % is scaled to controls: 0 for no effect and ±100 for the full control effect; nearly all actives have a fitted effect of over 50% in size
Cycloheximide cs = counter-screen hit for Shiga toxin inhibitors, cycloheximide | cell reporter, cycloheximide protein synthesis inhibition counterscreen | max response, % | hit rate 12% among 300,000 | AID 2314; in the data active = max response mostly above about 13%, no sharp cut-off; inactive = mostly below about 14%; also: read at 38.3 µM for the half of the compounds with a filed dose; 0% is about no effect
Shiga inhibitor = blocks Shiga toxin action in Vero cells. hit rate 9.2% among 290,000. Vero cells, Shiga toxin protein synthesis inhibition reporter. inhibition, % at 38.7 µM; in the data active = inhibition mostly above about 28%, no sharp cut-off; inactive = mostly below about 43%; also: 0% is about no effect
Marburg entry inh = blocks Marburg virus binding to or entry into cells; Marburg virus pseudotyped entry inhibition, cell reporter; Potency, µM (doses to about 37.8 µM), for the others: top-dose activity change, negative = inhibition, hits mostly inhibitors; hit rate 1.8% among 300,000; AID 540276; calls by dose curve; tested in HEK293 cells; also: potency is read from the fitted curve at half-maximal effect; % is scaled to controls: 0 for no effect and ±100 for the full control effect
Starred values were filed as active, the others as inactive; ? = inconclusive; . = no result given; [ ] = another dose, or the depositor's remark. This is one part of a sample in which hits are shown more often than they occur.

SMILES	AMA1 RON2 block	Lassa entry inh	Cycloheximide cs	Shiga inhibitor	Marburg entry inh
Cc1nc(-c2ccc(O)c(O)c2)cs1	8.0%	-5.9%	-1.0	-7.6	-8.2%
CCCC(O)c1nc2ccccc2n1CCCCOc1ccc(OC)cc1 (centres undefined)	.	21.0%[46.1 µM]	.	.	?
CS(=O)(=O)N(CCc1ccccc1)CC(=O)Nc1ccc2c(c1)OCO2	0.9%	7.0%	7.5	-11.3	0.4%
O=C(CCC(=O)Nc1ccc(Cl)cc1Cl)N/N=C/c1ccc([N+](=O)[O-])o1	9.2%	?	1.9	38.5*	?
Cc1ccc(C)c(Cn2c(=O)c3c(nc4n3CCN4c3ccccc3)n(C)c2=O)c1	.	0.8%[46.1 µM]	.	.	.
c1ccc(-n2cnc3ccccc32)nc1	-5.2%	14.5%	11.0	13.3	-9.0%
COc1ccccc1C(=O)Nc1ccnn1C1CCN(CCCc2ccccc2)CC1	3.8%	.	-3.4	-6.1	.
O=C(COc1cccnc1[N+](=O)[O-])Nc1ccc2c(c1)OCO2	-6.7%	6.5%	-1.8	59.2	9.6%
Cc1cc(Cl)ccc1NC(=O)c1ccc2c(c1)OCO2	1.8%	?	25.9*	76.6*	?
Cc1ccccc1NC(NC(=O)c1cccs1)C(Cl)(Cl)Cl (centres undefined)	7.3%	-17.1%	-4.0	-7.2	?
COc1ccc(CNc2ccccc2SC)cc1OC	-27.3%	-9.2%	36.6*	33.2	-26.1%
COc1ccc(CCNC(=O)CSc2cc(=O)n(C)c3ccccc23)cc1OC	.	-11.5%[46.1 µM]	.	.	-7.8%[46.1 µM]
Cc1ccc2[nH]c3c(NCc4ccco4)ncnc3c2c1	-19.3%	-27.7%	18.8*	87.0*	10µM*
c1ccc2c(N3CCCCC3)nc(N3CCCCC3)nc2c1	-4.2%	?	-3.6	-5.1	25.6%
COc1ccc2c(c1)NC(=O)CC(c1ccccc1)=N2	-10.3%	7.9%	37.6*	66.4*	9.9%
COc1cc(C(=O)Nc2ccc3c(c2)ncn3C(C)(C)C)cc(OC)c1OC	0.5%	.	-1.1	-3.1	.
CCOc1cc(NC(=S)NCC2CCCO2)c(OCC)cc1NC(=O)c1cccc(C)c1 (centres undefined)	-20.4%	?	-3.1	-9.0	1.64µM*
CS(=O)(=O)N(CC(=O)Nc1ccc2c(c1)OCO2)Cc1ccccc1	-1.8%	11.1%	12.7*	28.0	15.9%
Fc1ccc(Nc2ncnc3ccccc23)cc1	-4.8%	26.5%	22.2*	.	?
CCOc1ccc(NC(=O)CN2C(=O)C3(SCC(=O)N3c3ccc(F)cc3)c3ccccc32)cc1 (centres undefined)	.	-7.1%[46.1 µM]	.	.	.
CCOC(=O)C1CCN(CC(=O)Nc2c(C(=O)OC)[nH]c3ccc(Cl)cc23)CC1	-1.9%	?	-2.9	-11.1	10µM*
COc1ccc(-c2nnc(SCC(=O)/C(C#N)=C(\C)N)o2)cc1	-9.1%	?	38.1*	107.1*	?
CCCNC(=O)C1(C)CCCN(Cc2ccc(-c3ccccn3)cc2)C1 (centres undefined)	11.8%	.	.	.	.
COCCn1c(C)cc(/C=N/NC(=O)c2cccnc2)c1C	71.7%	.	22.4*	68.8*	?
O=C(NN=C1CCCC1)c1sc2ccccc2c1Cl	0.0%	?	38.1*	43.2*	?
SMILES	AMA1 RON2 block	Lassa entry inh	Cycloheximide cs	Shiga inhibitor	Marburg entry inh
CC1(C)NC(=O)N(CCOCCOc2cccc(Oc3ccccc3)c2)C1=O	8.0%	?	8.0	-26.3	-2.5%
Oc1ccc(-c2nccc(-c3cccs3)n2)cc1	-0.4%	8.5%	58.3*	133.1*	-4.2%
COc1cccc(CSc2nnc(-c3ccncc3)n2C)c1	-7.5%	3.9%[46.1 µM]	-1.7	-5.4	14.9%[46.1 µM]
COc1ccccc1NC(=O)NCc1ccc2c(c1)OCO2	.	.	11.5*	-1.3	-1.0%
Nc1c(C(=O)Nc2ccccc2)sc2nc(N3CCOCC3)c3c(c12)CCCC3	20.0%	.	.	.	.
O=C(CCc1ccccc1)N/N=C/c1cccc(O)c1	19.3%	.	14.5*	6.0	.
CCC(CC)C(=O)Nc1ccc(C(=O)c2ccccc2)cc1	12.6%	9.7%	17.7*	49.9*	3.0%
CCCNC(=O)c1ccc(COc2cccc3ccccc23)o1	-0.7%	.	7.8	8.4	.
CSc1ccccc1NC(=O)c1cnc2scc(C)n2c1=O	11.9%	.	25.0*	28.0*	.
CCOC(=O)c1c(C)[nH]c(C(=O)OCC(=O)Nc2cc(C)ccc2OC)c1C	-9.3%	-1.2%	-3.8	-15.4	16.6%[46.1 µM]
CCn1nc(/C=C/c2ccccc2)nc2c(=O)n(C)c(=O)nc1-2	10.8%	7.94µM*	11.1	28.6	0.708µM*
Cc1nnc(SCC(=O)N2CCCc3ccccc32)[nH]c1=O	-2.7%	-12.6%	23.1*	13.9	-1.3%
Cc1nc(NC(=O)c2ccc3c(c2)OCO3)ccc1Br	?	-25.9%[46.1 µM]	46.0*	55.4*	-1.3%[46.1 µM]
O=C(CN1C(=O)S/C(=C/C=C/c2ccccc2)C1=O)Nc1ccc(C(=O)O)cc1	-2.9%	?	10.5	37.2	4.3%[46.1 µM]
CCn1ncc([N+](=O)[O-])c1C(=O)n1nc(C)cc1C	2.5%	?	45.4*	111.5*	?
Cc1cc(OCCSc2nnc(-c3cccs3)n2C)ccc1Cl	39.5%	-7.4%	8.5	21.2	?
COc1cc(OC)cc(C(=O)NNC(=O)c2cc3c(s2)CCCC3)c1	-2.5%	.	-1.4	1.3	.
COc1ccccc1CCNC(=O)C1CCC(=O)N(Cc2ccccc2OC)C1 (centres undefined)	-7.7%	21.3%	14.6*	23.3	17.2%
COc1cccc(N2CN(CCc3ccccc3)CNC2=S)c1	4.9%	-24.0%	1.3	-3.6	-7.0%[14.2 µM]
CC(C)c1nc2ccc(NC(=O)C34CC5CC(CC(C5)C3)C4)cc2[nH]1	-5.3%	20.1%	20.4*	47.5	?
COc1ccc(C(=O)C[n+]2ccccc2/C=N/O)cc1	11.5%	?	19.2*	56.2	?
CC(C)(C)C(=O)Nc1ccc(Cl)c(-c2nc3ccccc3[nH]2)c1	.	4.0%[46.1 µM]	.	.	-1.2%[46.1 µM]
CSCCC(NC(=O)c1ccccc1Br)C(=O)NNC(=O)c1cc(C)oc1C (centres undefined)	75.5%	.	.	.	.
COc1cc(SC)ccc1C(=O)NCCN1CCOCC1	-1.5%	14.9%	5.9	40.4	-1.2%
CCC(=O)Nc1ccc(C2C(=O)c3ccccc3C2=O)cc1	-7.4%	?	25.4*	35.3	10µM*
Cc1cc(C)n2cc(CSc3nnc(SCc4cn5c(C)cc(C)nc5n4)s3)nc2n1	.	.	-1.1	16.3	.
COCCNC(=O)c1c[nH]c2ccc(S(=O)(=O)Nc3ccc(F)cc3F)cc2c1=O	5.8%	17.5%[46.1 µM]	15.0*	-10.4	7.4%[46.1 µM]
CC(C)C[C@H]1CN([C@@H](Cc2ccc(O)cc2)CN2CCC[C@H]2CN2C(=O)C(=O)NC[C@@H]2Cc2ccccc2)C(=O)C(=O)N1CC1CCCCCC1	-21.3%	.	.	.	.
COc1ccc(C(=O)OCc2cc(=O)n3nc(-c4cccs4)sc3n2)cc1	.	3.4%[46.1 µM]	.	.	.
COc1ccc(-c2cc(C3CCN(Cc4cccc(C(F)(F)F)c4)CC3)[nH]n2)cc1	?	?	-6.3	-9.8	10µM*
